# From PubChem BioAssay (NCATS)
# Results filed as inconclusive are left out. A call without a number means that no potency is given here. Activity calls are given as the source filed them. Calls come from the whole dose curve; as a rule, active = well fitted cell-killing curve with a large enough effect; inconclusive = small, poorly fitted or top-dose-only effect, or effect the other way; inactive = flat fitted curve, though single readings scatter.
# Experiment: MultiTox-Fluor Cytotoxicity Assay - LYMP1-001 - Dead Cells (AID 946)
# Conditions: LYMP1-001 lymphoblastoid cells, dead-cell protease fluorescence; series mostly up to 92.2 µM
# From the text: NIH Chemical Genomics Center [NCGC]
# NIH Molecular Libraries Screening Centers Network [MLSCN]
# National Institutes of Environmental Health Sciences [NIEHS]
# National Toxicology Program [NTP]
# We have developed a 1536-well cell-based assay for quantitative high throughput screening (qHTS) against a number of cell lines to determine in vitro cytotoxicity of small molecules. This particular assay uses a human lymphoblastoid cell line (LYMP1-001) purchased from Coriell Institute for Medical Research.
# NCGC Assay Protocol Summary:
# The MultiTox-Fluor Cytotoxicity Assay (Promega) is a homogeneous method to simultaneously measure the relative number of live and dead cells in culture by detecting changes in cell membrane integrity. There are two fluorogenic peptide substrates in the assay reagent. Viable cells are determined when the cell-permeant substrate (GF-AFC) enters the cell and is cleaved by protease from live cells resulting in liberated fluorophore. This live-cell protease activity restricted to viable cells is proportional to cell number. The dead cells are determined by using fluorogenic cell-impermeant peptide substrate (bis-AAF-R110) which cleaved by dead cell proteases leaking from damaged cell membrane.
# Using the MultiTox-Fluor Cytotoxicity Assay, the relative number of dead cells was measured in the lymphoblastoid cell line with complete culture medium following compound treatment for 16 hours. The assay was performed in opaque black Kalypsys 1536-well plates. In the screen, tetraoctylammonium bromide was used as positive control. Library compounds were measured for their ability to cause acute toxicity in the cell line, as reflected by an increase in dead cell protease activity, in a concentration-dependent manner. Data were normalized to the controls for basal activity (DMSO only) and 100% stimulation (15 uM tetraoctylammonium bromide). AC50 values were determined from concentration-response data modeled with the standard Hill equation.
# qHTS protocol for MultiTox-Fluor Cytotoxicity assay
# [Step] [Parameter] [Value] [Description]
# 1. Reagent; 5 uL; 2500 lymphoblastoid cells/well
# 2. Time; 5 hr; 37 C incubation
# 4. Controls; 23 nL; Tetraoctylammonium bromide 6.4pM to 92 uM
# 5. Time; 16 hr; 37 C incubation
# 6. Reagent; 5 uL; MuliTox-Fluor Assay reagent
# 7. Time; 60 min; Room Temperature
# 8. Detection; dead-cell fluorescence (Ex/Em=485/520); EnVision plate reader
# Keywords: cytotoxicity, lymphoblastoid cell line, fluorescence, NTPHTS, NTPHTS_NCGC, NIEHS, EPA, DSSTox, MLSMR, MLSCN, NIH Roadmap, qHTS, NCGC
row,SMILES,Potency
1,Cc1ccc(N)c([N+](=O)[O-])c1,inactive
2,O=C1c2ccccc2C(=O)C1c1ccc2ccccc2n1,inactive
3,CC1=C2[C@H](/C=C(\C)C(=O)O)CC[C@@H](C)[C@H]2CC1,inactive
4,c1ccc2scnc2c1,inactive
5,C[C@H](CCC(=O)O)[C@H]1CC[C@H]2[C@@H]3CC[C@@H]4C[C@H](O)CC[C@]4(C)[C@H]3CC[C@]12C,inactive
6,Clc1cc(Cl)c(Cl)c(Cl)c1Cl,inactive
7,CN(C)C=O,inactive
8,C=CCOC(=O)c1ccccc1C(=O)OCC=C,inactive
9,C=CCc1ccc(OC)c(OC)c1,inactive
10,O=NO,inactive
11,C=C(C)C1CC=C(C)C(O)C1 (stereo not given),inactive
12,Nc1ccc(Cl)cc1Cl,inactive
13,COc1ccc(/C=C/c2cc(OC)cc(=O)o2)cc1,inactive
14,C=Cc1ccccc1Cl,inactive
15,C/C=C\c1ccc(OC)cc1,inactive
16,COc1cc(/C=C/c2ccccc2)oc(=O)c1,inactive
17,Cc1ccccc1C,inactive
18,CCO,inactive
19,CC12CCC(CC1=O)C2(C)C (stereo not given),inactive
20,CN(C)CCCCCCN(C)C,inactive

row,SMILES,Potency
1,COC(=O)c1ccc(C)cc1,inactive
2,CCCCCCCCCCCC(=O)O,inactive
3,COc1ccc2nc(N)sc2c1,inactive
4,CC1(C)CC(N=C=O)CC(C)(CN=C=O)C1 (stereo not given),inactive
5,CCC(C)c1ccccc1O (stereo not given),inactive
6,CC(=O)OC/C=C(\C)CCC=C(C)C,inactive
7,c1ccc2c(c1)c1cccc3ccc4cccc2c4c31,inactive
8,Clc1cc(Cl)c(Cl)cc1Cl,inactive
9,CC1=CC(C)(C)Nc2ccccc21,inactive
10,Cc1c(N=C=O)cccc1N=C=O,inactive
11,CCCCCCCCCCCCCC(=O)O,inactive
12,O=C(O)CC(C(=O)O)C(CC(=O)O)C(=O)O (stereo not given),inactive
13,COCC(=O)O,inactive
14,C=CC(=C)CCC=C(C)C,inactive
15,CCC(O)OC(O)CC (stereo not given),inactive
16,Nc1ccc(S(=O)(=O)O)cc1,inactive
17,O=C(O)c1ccccc1,inactive
18,O=C1CCc2ccccc2O1,inactive
19,CCCCOCCO,inactive
20,CCCN(CCC)C(=O)SCC,inactive
